The test system of the test is VDR:RXRa (NR concentration 270 nM, RXRa partner concentration 90 nM). Kind of test: PBM binding z-score (relative to random genomic background probes); higher = stronger binding; sequences stand for … in GC…GCGATTGACAGCGTAGAATGAAGG
As to the method: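 Protein-binding microarray (Agilent 4x180K custom design, double-stranded 60-nt probes: 5' GC cap, 34-nt variable region, 24-nt constant primer region; full probe sequence given). Purified or IVT nuclear receptor:RXRα heterodimers (3:1 NR:RXRα, mostly 270:90 nM) or homodimers were incubated for 1 h in PBS with 2% milk and no ligand, then detected with Alexa488 antibodies. Fluorescence from o1-orientation probes (~5 replicates averaged) was converted to z-scores against 500 random hg19 background probes. Variable regions are seed direct-repeat (DR0–DR5) sites, all their single-nucleotide variants and half-site ablations.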
TTACCAAGGTGAAAGGTCGTTGGTGCACGCCTTG returned a PBM binding z-score of 3.5.

In turn, ACAGACAGGTGATGAAGGTAACTCAGGCTATCAT had a PBM binding z-score of 0.0426.

For TCTCAGAGGACACGAAAGGTCAGAGCTCGACATC, the PBM binding z-score amounted to 3.62.

CCTAGTTGGTCAAGGGCACACACGCTATAGGTAC gave a PBM binding z-score of 0.813.

The sequence ACAGAAAGGTGAGTGAAGGTAACTCAGCTGGACG showed a PBM binding z-score of 0.368.

CGTACAGGGTCAGCTAGGCCAGAGTAGGGACGGC gave a PBM binding z-score of 3.78.

As for TCTCGGAGGGCACGAAAGGTCAGAGCTCGACATC, the PBM binding z-score is 4.66.

The sequence CCTGCTAGGTCAATGGTAAGCTAAAGCAGCTCGC returned a PBM binding z-score of 0.595.

In the case of GCTAGGAGGACAAGGTCAGAGCTTTGTCCGTAGA, the PBM binding z-score is 1.4.

Take AGTCCAAGTTCATCTAGGTAACGTAAGATATGCT: the PBM binding z-score is 4.48.

GCATAAAGGTAATACAAGGTGAAAGTCCGATTGT registered a PBM binding z-score of 1.05.

Regarding TCTTGTAGATCAAAAGTTAAGAAAGCCGAAGCCT, the PBM binding z-score is 0.386.

For the sequence CAAACTAGGGCAAGAGGTCAAAGTCCGCTTCCCG, the PBM binding z-score turned out to be 5.08.

CCTCGGCGGACAACAGGAGGTCAGAGCTGCCAGA showed a PBM binding z-score of 0.818.

The sequence CGTGCAAGGTCAGCAGGTCAGTGAAAGCGACGTG displayed a PBM binding z-score of 4.25.

In the case of GCGACTGGGGCAAAGCAGGTGACCATAAGGTTGG, the PBM binding z-score is -0.478.

ACTAGCAGGCCAAGTGTCACTCAAGATTAGTCCG came in with a PBM binding z-score of -0.322.

The sequence TCTTGTAAATCAACAGGAGGTTAAGAAAGATCGA had a PBM binding z-score of 1.16.

CCTCAGAGGACAGAAGGTCAGAGCTGTCCGCTTT: the PBM binding z-score was found to be 1.07.

Regarding CCTAGTTGGTCAGGAGCTCACACACCGGATATGA, the PBM binding z-score came out at 0.0372.

On to ATCTCTAGGTAACAAGTTCAGTGAAAGAGAGGAC, for which the PBM binding z-score turned out to be 2.13.

For TATTGTAGATCAATAGAGGTTAAGAAAGTGCGCT, the PBM binding z-score worked out at 1.91.

Sequence ATCGCTAGGTAAAGATAGTTCAGTGAATGCAAAT registered a PBM binding z-score of 0.0952.

CCAGACAGGTGAGAAGCTAACTCAGCCTCGATTA came in with a PBM binding z-score of -0.228.

In the case of TCTTGTAGATCAATGGTTAAGAAAGCCGAAGCCT, the PBM binding z-score turned out to be 0.403.

For AATACAGGGTCATCGGAGGCCAGAGTACGCACAG, the PBM binding z-score is 5.88.

For TCTTGTAGATCAAACGTTAAGAAAGCCGAAGCCT, the PBM binding z-score worked out at 0.359.

Take CGAACTTGGTCATCCAGGACAGTGAATACATTGA: the PBM binding z-score was 1.59.

Consider TCTTGTAGATCAACAGGAGGTTAGGAAAGATCGA, for which the PBM binding z-score amounted to 0.0401.

Turning to AGTCAAAGTTCATCTATGTAACGTAAGATATGCT, the PBM binding z-score came to 4.75.

Turning to CCTAGCAGGCCAATCTGGATCACTCAAGGCTTGA, the PBM binding z-score is -0.611.

For CGTCAAAGTTCAAGGTAACGAAACAGAAAGCAGC, the PBM binding z-score came to 3.7.

Sequence TCTGCTAGGTCAACGATGGTCAGCAAATCTGCTA came in with a PBM binding z-score of 1.64.

As for TAGCCTAGGTGAGATCGGGCCAGTATACGCTATA, the PBM binding z-score was -0.592.

For the sequence ATCTCTAGGTAAAAGCTCAGTGAATCCCGAGGAT, the PBM binding z-score is -0.227.

With TTTAGCAGGCCAGAGGGTCACTCAAGAGGTACGG, the PBM binding z-score came to 1.55.

ATCTGTAGGTAAAGATAGTTCAGTGAATGCAAAT yielded a PBM binding z-score of 0.945.

The sequence CATGCTAGGTCAATGGTCAGCTAAAGCAGCTCGC returned a PBM binding z-score of 1.06.

For CGTCCAAGGCCAAGGTCAGTGAAAGAGACTCGAA, the PBM binding z-score is 1.15.

Take CCTAGCTGGTCAGGAGGTCACACACCGGATATGA: the PBM binding z-score amounted to 3.73.

The values above are taken from the supplement of paper PMC6555819.
